# In the supplement of paper PMC3334620:
# Over roughly 33,000 sequences, “E-score (-0.5 to 0.5)” has its median near -0.021; the highest 2% begin near 0.32. The sample holds the highest values, similar sequences and a random draw of the others, so the mix is not that of the screen.
# Target: T1, Zap1 (UniProt P47043)
# T1 sequence: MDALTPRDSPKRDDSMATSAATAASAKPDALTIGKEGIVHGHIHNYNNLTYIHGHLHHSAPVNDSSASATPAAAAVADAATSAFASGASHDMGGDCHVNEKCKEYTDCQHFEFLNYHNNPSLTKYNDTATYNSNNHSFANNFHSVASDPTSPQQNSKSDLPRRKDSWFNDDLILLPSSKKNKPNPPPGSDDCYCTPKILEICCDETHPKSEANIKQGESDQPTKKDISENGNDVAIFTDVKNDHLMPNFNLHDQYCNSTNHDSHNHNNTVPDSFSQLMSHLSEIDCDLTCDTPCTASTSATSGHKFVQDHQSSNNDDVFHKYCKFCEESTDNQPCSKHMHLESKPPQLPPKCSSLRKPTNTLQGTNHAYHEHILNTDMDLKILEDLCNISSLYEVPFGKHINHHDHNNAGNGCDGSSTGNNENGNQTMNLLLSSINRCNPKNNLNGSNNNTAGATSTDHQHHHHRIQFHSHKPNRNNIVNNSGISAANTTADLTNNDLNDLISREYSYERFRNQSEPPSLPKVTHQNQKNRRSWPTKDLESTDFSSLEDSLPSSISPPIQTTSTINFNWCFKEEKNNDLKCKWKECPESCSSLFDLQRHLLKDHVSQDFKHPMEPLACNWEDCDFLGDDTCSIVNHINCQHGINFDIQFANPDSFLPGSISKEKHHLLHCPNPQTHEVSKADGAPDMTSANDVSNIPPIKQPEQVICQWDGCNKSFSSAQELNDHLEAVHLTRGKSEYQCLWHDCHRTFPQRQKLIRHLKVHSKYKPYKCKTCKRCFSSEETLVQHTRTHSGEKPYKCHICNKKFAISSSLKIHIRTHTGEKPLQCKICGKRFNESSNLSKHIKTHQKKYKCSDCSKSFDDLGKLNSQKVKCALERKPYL
# Experiment: PBM E-score (8-mer binding enrichment) (E-score (-0.5 to 0.5)); higher = stronger / more preferred TF binding
# Details: protein concentration: 200 nM; construct: GST-full length
# In short: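 Using PURExpress in vitro transcription/translation, GST-tagged yeast transcription factors were made in full-length or DNA-binding-domain form. These were applied at about 100-200 nM to double-stranded universal all-10-mer Agilent arrays, and bound protein was detected with fluorescent anti-GST. Scans were normalised with masliner before the Universal PBM Analysis Suite assigned E-scores to ungapped eight-base words pooled with their reverse complements.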
row,Sequence,PBM E-score
1,CACGATCC,0.141
2,AGGGGTAA,0.272
3,GAATGGCC,0.188
4,ACCCTAGT,0.411
5,GCCGCAAC,0.218
6,GACCTGAA,0.132
7,AGGTACCC,0.451
8,GCAACCCC,0.342
9,TCCACCCA,-0.233
10,GCTCTCTA,-0.246
11,ATAACCTA,0.458
12,CCGGGTTA,0.388
13,TGGTACAA,0.146
14,ACCCTCGG,0.329
15,CGCACAAC,0.122
16,ACCCTTTC,0.298
17,AACTGCCG,-0.0311
18,ACCCCTCT,0.174
19,TGGTTAAA,0.379
20,AACCCCAC,0.344
21,ACCCTACG,0.361
22,GTCCTCTA,-0.0992
23,CAACCAAA,0.213
24,GGGAAAAC,-0.241
25,AACGAGAG,-0.138

row,Sequence,PBM E-score
1,CTTGTTGA,0.124
2,AAACAGTG,0.0759
3,GCGGGGTA,0.293
4,GGCAACCC,0.358
5,ACCCGAAA,0.328
6,AATAACCC,0.466
7,CACACCTA,-0.0992
8,GCAGTTAC,0.109
9,ATCTTTAA,0.206
10,GCAGCTGC,-0.246
11,CAGTACCG,0.104
12,GTTACAAC,0.291
13,CTTCTCCC,-0.213
14,AGGTTAGC,0.23
15,AGGTTGCA,0.299
16,CCCCTAAC,0.232
17,ACCTTGAC,0.266
18,AATACCCC,0.237
19,ACAGCAAC,-0.00827
20,CTAGGTAA,0.0356
21,CACCCAAA,0.255
22,CTATTCGA,-0.0524
23,CGTTAACC,0.294
24,GACCTCTC,0.203
25,ACACTGAA,0.111

row,Sequence,PBM E-score
1,AGAGTACT,-0.144
2,ATCTTATG,-0.00019
3,AGTAACCA,0.387
4,TCCTTGAA,0.158
5,GGGTCAGA,0.0808
6,AGGTGACG,0.182
7,GCAGTAAA,0.104
8,TCCATAAA,0.061
9,ATGGGGCG,-0.129
10,AGGTCATG,0.416
11,ACAAAGAA,0.178
12,GGTACCTA,0.398
13,GCGTAACA,-0.135
14,CTACCCCC,-0.295
15,GAAGGGAA,-0.194
16,ACATCTGG,0.0376
17,ATGGGGTC,0.284
18,CACGGCTG,-0.212
19,ATTAATAC,0.344
20,CTCCACGC,-0.241
21,AAATAACA,0.0357
22,AAGGGTAA,0.393
23,AGGAAACC,0.272
24,CCCACCCC,0.149
25,ACAACCGA,0.234

row,Sequence,PBM E-score
1,CCACAAAC,0.147
2,ATAACCGG,0.387
3,GGCATCCA,-0.107
4,AAACTTAG,0.0118
5,AATGTTAA,-0.132
6,ATTGCGGG,0.11
7,ACAGGTCG,0.0832
8,AGAGTCAT,-0.0584
9,GTAACCAC,0.431
10,CATACCCC,0.348
11,TATTATGA,0.00643
12,GTAGGTGA,0.0614
13,CGGGTATA,0.317
14,ATCTGTCC,-0.318
15,CGTACGAC,-0.126
16,AGGGTTGG,0.333
17,AAGCTTGT,0.15
18,CACCTTAG,0.245
19,GCGGTAAC,0.32
20,GGCGGTCA,0.12
21,CCGGGCGC,-0.315
22,GACCAGTA,0.0618
23,GGGGTCAA,0.266
24,GGGGTTCA,0.0745
25,GATTTAGC,0.118

row,Sequence,PBM E-score
1,CGGGATCC,-0.0153
2,GTATTCAA,0.123
3,AATGTCTA,0.00891
4,CAAGGCGC,-0.141
5,AAATCCTC,-0.279
6,TAGTTACA,0.158
7,AACCATTA,0.365
8,CTCTACGA,-0.0991
9,ACCCGGTA,0.329
10,AGTTTGCA,-0.0409
11,ATGGGTCA,0.359
12,GGAGACGA,-0.032
13,ACCCAGGG,0.0854
14,ATAAAGAT,0.00332
15,AGAAGCCA,-0.0472
16,GTAGGGAC,-0.0704
17,CTTTAACC,0.405
18,AGCTACAT,-0.263
19,GTACACAA,0.12
20,CCCTTAAG,0.335
21,ATCTCACC,-0.0161
22,TCGGGTAA,0.24
23,AACTAACA,0.153
24,GAAGCCCC,-0.272
25,GGTCGCGA,0.32

row,Sequence,PBM E-score
1,AGCGTACT,-0.127
2,AGGGTGAC,0.415
3,CGATACCC,0.275
4,AAGTACCC,0.34
5,AACCGGTC,0.14
6,TACCTACA,0.137
7,AACCCCTA,0.389
8,GAACCCAA,0.152
9,AAAACCAT,0.283
10,CCCCTAAG,0.158
11,CGAATTCG,-0.233
12,AACCCTCC,0.185
13,ACCTGTTG,0.265
14,CCTTAAGC,0.0365
15,AAGGTTCC,0.317
16,GTGACCAC,0.344
17,CTTAAGGA,0.119
18,ACCCTTCT,0.272
19,AAATAGCA,-0.171
20,ACCCCCAA,-0.0064
21,CACCAAGA,0.0172
22,GGTTTTAC,0.108
23,AGCACCCT,0.317
24,GACCCTGA,0.304
25,AGCTCTCG,-0.212

row,Sequence,PBM E-score
1,AGCGCATG,-0.227
2,AATAAGGA,-0.00733
3,GGGGGTAA,-0.0883
4,ACCTGACT,0.143
5,ACCCCTGA,0.28
6,AGCCTTTC,-0.185
7,GCACTGAA,-0.136
8,AATAGGGG,0.0477
9,CCCAAGAC,-0.045
10,CTACTGTA,-0.0171
11,CGGTTAAG,0.289
12,ACGGTTGC,0.117
13,GGGTACAC,0.141
14,CCGGTGCG,0.0015
15,AATCTCGC,-0.0495
16,GTGAGCGA,0.1
17,ACACCCTC,0.312
18,GGGTAAAA,0.306
19,AACGCTTC,-0.128
20,TAGCCTAA,-0.0154
21,ACCTTAAG,0.269
22,ATACTCTA,-0.0192
